HCMV inh: human cytomegalovirus inhibition; HFF cells, HCMV-luciferase reporter, 72 h; active compounds read low; activity change, negative = inhibition, % at 57.5 µM; 410,000 tested, 4.5% active; in the data active = activity change below about -60%; inconclusive = no clear call, values can overlap the other calls; inactive = above about -39%
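Steps: HFFs plated, 16 h 37C; compounds added; HCMV-luciferase added to MOI 1 PFU/cell; 72 h 37C; OneGlo reagent, 5 min room temperature; luminescence read, normalized to controls.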
Pf growth 48h: inhibits P. falciparum growth in the first generation, 48 h | P. falciparum luciferase growth in erythrocytes, 48 h | Potency, µM (doses to about 28.7 µM), inactives show top-dose activity change, negative = inhibition, usual class: inhibitors | 310,000 tested, 5.9% active | AID 504832; note: potency is the fitted concentration of half-maximal effect
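Cell-based growth assay: transgenic P. falciparum expressing firefly luciferase, cultured in red cells within RPMI 1640 containing 0.5% w/v Albumax, 24 mM bicarbonate and gentamycin. A drop in luciferase activity indicates inhibition.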
Sm TGR block: blocks Schistosoma mansoni thioredoxin glutathione reductase | purified TGR, DTNB reduction, TNB absorbance 405 nm | Potency, µM (titrated, usually from 114 µM), for the others: at the top dose activity change, negative = inhibition, usual class: inhibitors | 360,000 tested, 3% active; note: potency is the fitted concentration of half-maximal effect; nearly all actives have a fitted effect of over 60% in size
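TGR 20 nM + NADPH 100 uM (dispensed conc.), cpd preinc 15 min RT; start with NADPH (500 uM addition) then DTNB (15 mM addition). Kinetic TNB absorbance, 405 nm filter. Four-parameter Hill fit across titration.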
FBPA Giardia inh: inhibitors of Giardia lamblia fructose-1,6-bisphosphate aldolase | A8B2U2 | Potency, µM (series often up to 59.6 µM), without a hit: at the top dose activity, negative = inhibition, usual class: inhibitors | purified Giardia FBPA | 290,000 tested, 0.71% active; note: potency is the fitted concentration of half-maximal effect; nearly all actives have a fitted effect of over 55% in size
Target sequence (A8B2U2 whole entry, looked up): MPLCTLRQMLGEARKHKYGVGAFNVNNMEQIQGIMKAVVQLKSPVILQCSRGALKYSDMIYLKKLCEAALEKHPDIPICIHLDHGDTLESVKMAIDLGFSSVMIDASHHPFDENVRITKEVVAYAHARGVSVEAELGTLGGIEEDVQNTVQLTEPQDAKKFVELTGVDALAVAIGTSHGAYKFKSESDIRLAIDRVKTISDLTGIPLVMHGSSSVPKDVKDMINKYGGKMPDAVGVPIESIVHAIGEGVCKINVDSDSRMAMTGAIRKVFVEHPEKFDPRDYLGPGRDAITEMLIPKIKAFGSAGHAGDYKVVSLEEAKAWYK
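40 nM FBPA preincubated 10 min at RT with compound (up to 57.5 uM final), then substrate plus GAPDH/TPI/NAD/arsenate coupling and diaphorase/resazurin added. Fluorescence read after 20 min at RT, 525/598 nm.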
Pf growth 96h: P. falciparum growth inhibition at 96 hour, primary screen for plastid delayed-death inhibitors; 320,000 tested, 6.9% active; Potency, µM (titrated, usually from 28.7 µM), without a hit: at the highest dose activity change, negative = inhibition, usual class: inhibitors; P. falciparum luciferase reporter growth, 96 h; AID 504834; note: potency is the fitted concentration of half-maximal effect
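Compounds incubated with erythrocytes infected by luciferase-expressing P. falciparum (2% hematocrit, 0.05% parasitemia final) for 96 hours, 37 C in 5% CO2. Growth inhibition scored as decreased luciferase luminescence.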
* = called active by the depositor; ? = inconclusive; / = no result given; + = active, no number; [ ] = remark or other dose. In the library only some 14% were active in any assay of this set; here they are far more common. Unless noted, calls come from the whole dose curve; as a rule, active = well fitted curve in the direction sought with a large enough effect; inconclusive = small, poorly fitted or top-dose-only effect, or another doubt; inactive = no such curve, though single readings can be large; an effect the other way counts as inactive or inconclusive. % is set by controls: 0 for no effect and ±100 for the full control effect.

SMILES | HCMV inh | Pf growth 48h | Sm TGR block | FBPA Giardia inh | Pf growth 96h
COCCn1c(SCC(=O)Nc2ccccc2OC)nc2c(oc3ccccc32)c1=O | -63* | ? | 5% | 5% | -2%
COC(=O)C1=C(c2ccc(S(C)(=O)=O)cc2)C[C@@H]2CC[C@H]1N2C(=O)NCc1ccccc1 | -15 | / | / | / | /
CCOC(=O)N1CCc2c(sc3c2c(=O)n(-c2ccc(F)cc2)c(=O)n3CC(=O)c2ccccc2)C1 | -11 | / | -2% | / | /
Cc1ccc(/C=N/NC(=O)CSc2nc3ccccc3c(=O)n2-c2ccccc2C)s1 | -69* | -30% | 3% | -1% | 12µM*
CCOC(=O)c1sc2nc3c(SCCC#N)cc(C(=O)c4cc(F)ccc4O)cn3c(=O)c2c1C | 0 | 0.83µM* | 9% | -7% | 0.83µM*
CC[N+](C)(CC)CCCOC(=O)C(O)(c1ccccc1)C1CCCCC1 (centres undefined) | -4 | 4.1µM* | -4% | 0% | -10%
CS(=O)(=O)N(CC(=O)Nc1ccc(S(=O)(=O)N2CCCC2)cc1)c1ccccc1 | -31 | -2% | / | 0% | ?
CCOc1ccc(CNC(=O)C2CCN(S(=O)(=O)c3ccc4c(c3)CCCC(=O)N4)CC2)cc1 | 1 | 9.3µM* | -13% | -10% | 9.3µM*
COc1ccc(CCC(=O)Nc2nnc(C(C)(C)C)s2)cc1 | -13 | 19% | 1% | -6% | ?
O=C(NCCCN1CCCC1=O)c1cccc(S(=O)(=O)Nc2ccc(F)cc2)c1 | -23 | ? | -16% | / | 13µM*
Cn1[nH]c2c(c1=O)[C@H](c1ccc(F)cc1)O[C@H](CCc1ccccc1)C2 | 24 | / | / | / | /
CCC(C)NCCOCCOc1ccc(Cl)c(C)c1C (centres undefined) | -83* | ? | -9% | -25% | 14%
COc1ccc2cc(/C=C/C(=O)N3CCN(CC(=O)N4CCCCCC4)CC3)ccc2c1 | / | 6.6µM* | -13% | 3% | ?
O=[N+]([O-])c1cc(-c2ccccc2)cc([N+](=O)[O-])c1O | -87* | / | / | / | /
COCCNC(=O)/C(C#N)=C/c1c(N2CCN(c3cccc(Cl)c3)CC2)nc2c(C)cccn2c1=O | -1 | 13µM* | -2% | 5% | ?
CCOC(=O)C1C(=O)C(C(=O)OCC)C(c2cccnc2)NC1c1cccnc1 (centres undefined) | -31 | -20% | 25µM* | -3% | 67%
COc1ccc(CNC(=O)C(=O)NCC(c2cccnc2)N2CCN(c3ccccc3F)CC2)cc1 (centres undefined) | -70* | / | 8% | / | /
COc1ccc(OC)c(NC(=O)Cn2cc(C(=O)c3cccs3)c3ccccc32)c1 | ? | / | 8% | / | /
S=c1[nH]nc(-c2cccnc2)n1/N=C/C=C/c1ccccc1 | ? | -4% | 3% | 16% | 12%
Cn1c(Cc2ccc3c(c2)OCO3)nnc1SCC(=O)NC1CCCC1 | 18 | 3% | -17% | 0% | -19%
Cc1ccccc1C(c1ncccc1C)N(C)C(=O)C1CCN(CCOc2ccc(Cl)cc2Cl)CC1 (centres undefined) | 2 | / | / | / | /
CC(=O)Nc1ccc(NC(=O)C(C)OC(=O)CC23CC4CC(CC(Br)(C4)C2)C3)cc1 (centres undefined) | -16 | / | / | / | /
CN1CCN(c2ccc(C(=O)c3ccc(Br)cc3)cc2[N+](=O)[O-])CC1 | -68* | -16% | 1% | -4% | -2%[5.75 µM]
CC(=O)Nc1ccc(NC(=O)c2c(C)nn(Cc3ccccc3)c2Cl)cc1 | -19 | 6% | -7% | 1% | -28%
COc1cccc(C(=O)C2CCCN(C3CCOCC3)C2)c1 (centres undefined) | 1 | -2% | 68% | 5% | 2.3µM*
SMILES | HCMV inh | Pf growth 48h | Sm TGR block | FBPA Giardia inh | Pf growth 96h
CCN1C(=O)[C@@H]2[C@@H](c3ccc(-c4ccc(F)cc4)cc3)N3CCC[C@@]3(C(=O)OC)[C@@H]2C1=O | 2 | ? | -10% | / | ?
Cc1cc(OCC(=O)NNC(=O)c2ccncc2)ccc1C(C)C | -33 | ? | 6% | / | 10%
O=S(=O)(NCC(c1cccnc1)N1CCN(c2ccccc2F)CC1)c1cccs1 (centres undefined) | -3 | 13µM* | -27% | 14% | ?
COc1ccccc1/C=C1\CCCC2=C1Nc1nnnn1C2c1ccccc1OC (centres undefined) | ? | ? | 4µM* | -13% | -20%
CNC[C@@H](C)NC[C@@H](Cc1ccccc1)NCCc1ccccc1 | -27 | ? | 1% | 25% | 2.9µM*
CCCCN(CCCC)S(=O)(=O)c1ccc2oc(C(=O)NCc3ccc(C)cc3)c(C)c2c1 | 16 | / | 11% | / | /
Cc1ccc(Cn2nnc3c(=O)n(CC(=O)N4CCN(c5ccccc5)CC4)cnc32)cc1 | -65* | ? | 2% | 3% | -17%
CCCn1c2ccccc2c2cnn(CC(=O)N3CCC(C)CC3)c(=O)c21 | ? | / | -2% | / | /
CC(C)CNc1ncnc2c1ncn2[C@H]1CN(Cc2ccc(-c3ccccc3)cc2)C[C@@H](CO)O1 | -73* | / | / | / | /
CCOC(=O)c1sc(N/N=C/c2cc(Br)c(O)c(OC)c2)nc1C | ? | 13µM* | -6% | -26% | 53%
Cc1csc(CN(C)C(=O)CC2C(=O)NCCN2Cc2ccc(Cl)c(F)c2)n1 (centres undefined) | + | -10% | 45µM* | -15% | 9.3µM*
O=[N+]([O-])c1ccc2nc(-c3ccccc3)cc(-c3ccccc3)c2c1 | 36 | 38% | 5% | 1% | 55%
CC(=O)OCC(=O)C12OC(C)(C)OC1CC1C3CC=C4CC(O)CCC4(C)C3CCC12C (centres undefined) | 28 | / | / | / | /
CCCn1nc(C(=O)OCC(=O)Nc2ccc(C)cc2)c2ccccc2c1=O | -26 | / | / | / | /
COc1ccccc1-c1c(C)nn2c(C)cc(C)nc12 | -39 | -8% | 3% | 2% | 13µM*
O=C(CN1CCN(c2ccccn2)CC1)N1CC(O)CO1 (centres undefined) | ? | 10% | 15% | 8% | 24%
COc1cccc(NC(=O)c2ccc(-c3ccc([N+](=O)[O-])cc3)o2)c1 | ? | ? | 25µM* | -6% | ?
Cc1ccc(CSc2nnc(SCC(=O)N/N=C/c3c[nH]c4ccccc34)s2)cc1 | -73* | 246% | -4% | ? | 111%

Bioassay records as filed in PubChem.
